Compound activity as filed in PubChem.
Compounds with a hit are over-represented: about 21% of the library has one in this group of screens.
Pf growth 48h – inhibits P. falciparum growth in the first generation, 48 h | Potency, µM (highest dose often 28.7 µM), without a hit: at the top dose activity change, negative = inhibition, usual class: inhibitors | AID 504832 | hit rate 5.9% among 310,000 | P. falciparum luciferase growth in erythrocytes, 48 h; also: potency is read from the fitted curve at half-maximal effect; % is scaled to controls: 0 for no effect and ±100 for the full control effect
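Cell-based growth assay: transgenic P. falciparum expressing firefly luciferase, cultured in red cells within RPMI 1640 containing 0.5% w/v Albumax, 24 mM bicarbonate and gentamycin. A drop in luciferase activity indicates inhibition.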
Pf growth 96h – P. falciparum growth inhibition at 96 hours. hit rate 6.9% among 320,000. Potency, µM (highest dose often 28.7 µM), without a hit: at the top dose activity change, negative = inhibition, actives largely listed as inhibitors. P. falciparum luciferase reporter growth, 96 h; also: potency is read from the fitted curve at half-maximal effect; % is scaled to controls: 0 for no effect and ±100 for the full control effect
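Luminescence readout: decreased luciferase signal marks inhibited growth of reporter-expressing P. falciparum in infected red cells (2% hematocrit, 0.05% parasitemia final), exposed to compound two generations (96 h, 37 C, 5% CO2).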
HCV inh – HCV inhibition. Huh7.5.1 HCVcc-Cre infection, luciferase reporter, 44 h. Potency, µM (titrated, usually from 41.8 µM), for the others: top-dose activity change, negative = inhibition, actives largely listed as inhibitors. hit rate 3.4% among 340,000. AID 651820; also: potency is read from the fitted curve at half-maximal effect; % is scaled to controls: 0 for no effect and ±100 for the full control effect
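Luciferase read-out (15 sec integration) after a 15 min room-temperature substrate step quantifies HCVcc-Cre infection. Cells, 1,000 per well, had compound added 4 h post-plating, then virus at ~0.5 moi, and were cultured 44 h.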
CHX counter – affects cycloheximide protein synthesis inhibition readout, counter-screen | cell reporter, cycloheximide protein synthesis inhibition counterscreen | max response, % | hit rate 12% among 300,000 | AID 2314; in the data active = max response mostly above about 13%, no sharp cut-off; inactive = mostly below about 14%; also: read at 38.3 µM for the half of the compounds with a filed dose; 0% is about no effect
Shiga toxin inh – Shiga toxin inhibition. hit rate 9.2% among 290,000. inhibition, % at 38.7 µM. Vero cells, Shiga toxin protein synthesis inhibition reporter; in the data active = inhibition mostly above about 28%, no sharp cut-off; inactive = mostly below about 43%; also: 0% is about no effect
HCMV inh – inhibitors of human cytomegalovirus; HFF cells, HCMV-luciferase reporter, 72 h; active compounds read low; activity change, negative = inhibition, % at 57.5 µM; hit rate 4.5% among 410,000; in the data active = activity change below about -60%; inconclusive = no clear call, values can overlap the other calls; inactive = above about -39%; also: % is scaled to controls: 0 for no effect and ±100 for the full control effect
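Luciferase read-out from HCMV-luciferase-infected HFFs (MOI 1 PFU/cell) 72 h post infection at 37C; compounds added after 16 h cell attachment; activity normalized between buffer-only basal and Salinomycin (10uM) inhibitor controls.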
The depositor's hits bear a star; ? = inconclusive; nt = no result shown; [ ] = dose if it differs, or a comment. Unless noted, calls follow the shape of the dose curve; as a rule, active = well fitted inhibition curve with a large enough effect; inconclusive = small, poorly fitted or top-dose-only effect, or another doubt; inactive = no such curve, though single readings can be large or run the other way.

SMILES	Pf growth 48h	Pf growth 96h	HCV inh	CHX counter	Shiga toxin inh	HCMV inh
Cc1c(C(=O)NCCN2CCOCC2)oc2ccc(S(=O)(=O)N3CCCCCC3)cc12	?	?	-2.6%	0.5	-14.8	-100.2*
Cn1c[n+](C)cc1-c1ccc(/C(N)=N/O)cc1	?	4.65µM*	-9.8%	2.2	9.0	-12.2
Cc1cc(C)cc(C(=O)N(c2ccccn2)C(C)c2ccco2)c1 (stereo not drawn)	nt	-20.4%	-13.2%	1.5	15.5	8.5
O=C(Cn1ncc(Cl)c(Cl)c1=O)c1ccc(Cl)cc1	-29.0%	?	2.82µM*	21.2*	32.4*	-97.9*
Clc1ccc(-c2ccc(SCc3ccccn3)nn2)cc1	172.1%	?	-9.8%	41.0*	59.1*	79.0
CC(C)c1ccc(CNNC(=O)c2ccccc2)cc1	20.2%	59.0%	-13.5%	51.7*	75.5*	-19.7
Cc1ccc(-c2nc3cnccn3c2Nc2ccc3c(c2)OCCO3)o1	-11.4%	0.0%	-6.0%	33.6*	22.2*	73.4
O=C(Cn1c(=O)c2c(ncn2C2CCCC2)n(Cc2ccccc2)c1=O)N1CCc2ccccc21	5.86µM*	36.9%	-4.5%	-2.8	-14.4	-21.2
O=C(COc1ccc(Br)cc1Br)NC(=O)NC1CCCC1	126.9%	130.2%	10.2%	59.2*	141.9*	58.7
O=C(NC1CCS(=O)(=O)C1)c1cccc(S(=O)(=O)N2CCCC2)c1 (stereo not drawn)	-1.4%	-1.5%	9.1%	-4.6	-12.3	-0.7
NC(=O)C1(N2CCCCC2)CCN(C(=O)CSc2nc(C(F)(F)F)cc(=O)[nH]2)CC1	-9.8%	nt	12.2%	0.7	-6.0	-64.8*
O=C1c2ccccc2C(=O)N1CC1CCCO1 (stereo not drawn)	-5.3%	-0.4%	?	-3.9	-18.0	nt
CC(C)c1ccc(NC(=O)c2ccc(=O)n(Cc3ccccc3)c2)cc1	nt	nt	nt	nt	nt	-13.8
Cc1nc2nncn2c(NCc2ccc(Cl)cc2)c1C	nt	nt	nt	nt	nt	-39.2
CCOC(=O)c1c(-c2ccccc2)csc1NC(=S)N(CC)CC	11.7µM*	5.22µM*	?	-1.3	-1.2	-10.9
CCCC(c1nnnn1C(C)(C)CC)N(CCCO)Cc1cc2cc(C)cc(C)c2[nH]c1=O (stereo not drawn)	?	?	-20.4%	-1.3	-7.6	28.7
O=C(NCc1ccccc1)C1CCN(S(=O)(=O)c2ccc3c(c2)CCCN3C(=O)C2CCC2)CC1	nt	nt	nt	nt	nt	-22.9
Cc1nn2c(N)c(-c3ccccc3)cnc2c1-c1ccc(Cl)cc1	-12.0%[0.00184 µM]	-21.0%	?	38.5*	111.6*	88.6
CCN(C(=O)CN1C(=O)NC(c2ccccc2)(c2ccc(C)c(C)c2)C1=O)C1CCS(=O)(=O)C1 (stereo not drawn)	?	13.1µM*	?	nt	nt	14.0
C(=NNC1=NCCN1)c1ccnc2ccccc12	nt	nt	nt	nt	nt	2.9
COc1ccc(NC(=O)CCS(=O)(=O)c2nc(-c3cccs3)cc(C(F)(F)F)n2)cc1OC	nt	nt	nt	nt	nt	-101.1*
COC(=O)[C@@]12CCCCN1[C@H](c1ccc(-c3ccc(OC)cc3)cc1)[C@H]1C(=O)N(C)C(=O)[C@H]12	?	-26.0%	-5.4%	nt	nt	4.7
O=C(c1ccccc1)c1ccc(Cn2cc(CCCO)nn2)cc1	-9.6%	-18.4%	10µM*	8.1	16.9	?
C=C(Cl)COc1ccc2c(CC)cc(=O)oc2c1	24.1%	nt	8.91µM*	1.2	-19.4	8.4
CCC(=O)N1CCN(CCN=Cc2c(O)n(C)c(=O)n(C)c2=O)CC1	14.1%	-0.6%	22.0%	-1.7	-13.7	16.4
SMILES	Pf growth 48h	Pf growth 96h	HCV inh	CHX counter	Shiga toxin inh	HCMV inh
COc1ccc(-c2cc([C@H]3[C@@H]4C=CCC[C@@]4(C)C(=O)N3Cc3ccccc3)ccc2F)cc1OC	?	?	10µM*	-3.3	-0.6	20.9
CC(=O)c1cccc(NC(=O)Nc2ccc3c(c2)OCO3)c1	117.5%	43.2%	-19.0%	38.4*	88.3*	-31.6
Cc1cc(C)cc(NS(=O)(=O)c2ccc3c(c2)C(C)(C)C(=O)N3C)c1	-24.3%	?	-11.3%	-2.1	-3.2	-9.9
Nc1ccc(C23CC4CC(CC(C4)C2)C3)cc1	37.3%	99.5%	-11.4%	7.7	-0.9	-30.0
c1ccc(-c2noc(C34CC5CC(CC(C5)C3)C4)n2)nc1	?	-0.9%	7.2%	33.7*	99.7*	26.3
NNC(=O)c1ccc(-c2ccccc2F)cc1	-14.9%	?	1.9%	6.5	13.4	1.2
Cc1ccc(NC(=O)c2oc3ccc(S(=O)(=O)N4CCCCCC4)cc3c2C)cc1Cl	nt	nt	nt	nt	nt	-15.3
CCC(=NCCc1ccccc1)c1c(O)[nH]c(=O)[nH]c1=O	19.6%	?	0.316µM*	1.1	-4.1	28.4
CCS(=O)(=O)Nc1ccc(C2=NN(C(=O)c3ccco3)C(c3cccc(F)c3)C2)cc1 (stereo not drawn)	?	?	?	-1.0	15.2	17.3
CCCCc1ccc(NC(=O)CSc2nnc(CNC(=O)c3ccco3)o2)cc1	-2.9%	?	1.7%	2.1	-3.5	-14.5
CC(C)(C)SCCNC(=O)c1ccc(Cl)c(S(=O)(=O)N2CCOCC2)c1	nt	nt	?	nt	nt	-35.9
Cc1cc(C)c(OCCCCN(C)Cc2ccccc2)c(C)c1	-9.8%	-12.3%	-26.3%	-4.0	nt	-60.7*
O=C(CCC1CCN(C(=O)c2cc(C(F)(F)F)ccc2Cl)CC1)NC1CC1	-36.6%	-31.0%	-0.1%	-4.5	1.4	-37.2
CN1CCN(C2=Cc3ccccc3Sc3cc(F)c(Cl)cc32)CC1	5.22µM*	?	12.6µM*	-2.9	-11.9	-0.3
Cc1cc(C)n(/N=C/c2cccs2)c(=O)c1C#N	-11.7%	?	9.5%	-2.0	10.3	-76.2*
COc1ccc(OC)c(NC(=O)C(CC(C)C)NC(=O)C2CCCCC2)c1 (stereo not drawn)	?	?	-4.1%	1.8	-5.7	16.5
CCCCN(C)C(=O)Cn1cnc2sc(C)c(S(=O)(=O)N3CCN(c4ccccc4OC)CC3)c2c1=O	11.7µM*	3.0%	-18.4%	-6.3	-2.6	-19.2
CCOc1ccc(NCc2nnc(SCC(=O)Nc3nc(-c4ccccc4)cs3)n2-c2ccccc2)cc1	8.0%	-14.0%	7.3%	-1.5	-6.6	-26.6
COc1ccc(NC(=O)COc2coc(CN3CCc4ccccc4C3)cc2=O)cc1	-16.2%	13.1µM*	?	nt	nt	-16.9
Cc1ccc(S(=O)(=O)c2nc(-c3cccs3)oc2SCC(=O)Nc2cc(C)cc(C)c2)cc1	nt	nt	nt	nt	nt	-11.1
CCCSc1ncc(Cl)c(C(=O)Nc2c(C(=O)c3ccc(F)cc3)oc3ccccc23)n1	nt	nt	nt	nt	nt	-17.2
CC#CC(=O)NCC1(N(C)Cc2ccccc2)Cc2ccccc2C1	-24.3%	7.38µM*	-4.2%	0.6	8.0	?
CCCCCOC(=O)c1ccc(OC(=O)c2cncc(Br)c2)cc1	53.8%	0.0%	-13.6%	20.7*	26.6	5.8
CCCC(=O)N(c1ccc2oc3c(c2c1)CCCC3)S(=O)(=O)c1ccc(CC)cc1	nt	nt	nt	nt	nt	-6.2
CC(C)c1ccc(N(CC(=O)NCc2ccc(F)cc2)C(=O)c2csnn2)cc1	-15.4%	18.5%	?	-1.2	2.7	-32.7
